Read-out in assay [1]: TIMP metallopeptidase inhibitor 1 (TIMP1), TIMP1 (gene 7076)
The experiment in a line: BSK_hDFCGF_TIMP1: BioMAP Diversity Plus: hDFCGF Assay for TIMP metallopeptidase inhibitor 1 (TIMP1) Biomarker Activity (AID 2283062). Conditions: primary human foreskin fibroblasts; actives raise or lower the signal. Put shortly: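 Bidirectional curve fitting against DMSO baseline yielded this endpoint, based on ELISA detection of TIMP-1 in primary human foreskin fibroblasts exposed to compound for 24 h.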

Read-out in assay [2]: Monokine induced gamma interferon (MIG), CXCL9 (gene 4283)
As to the kind of experiment: BSK_hDFCGF_MIG: BioMAP Diversity Plus: hDFCGF Assay for Monokine induced gamma interferon (MIG) Biomarker Activity (AID 2283063). Conditions: primary human foreskin fibroblasts; actives raise or lower the signal. The method, boiled down:
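Endpoint derived by bidirectional fitting relative to DMSO; MIG quantified via ELISA in primary human foreskin fibroblasts harvested 24 h after dosing.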

Read-out in assay [3]: Vascular cell adhesion molecule 1 (VCAM1), VCAM1 (gene 7412)
The experiment in a line: BSK_hDFCGF_VCAM1: BioMAP Diversity Plus: hDFCGF Assay for Vascular cell adhesion molecule 1 (VCAM1) Biomarker Activity (AID 2283065). The settings on record: primary human foreskin fibroblasts; actives raise or lower the signal. Put shortly: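 Measured after 24 h chemical treatment of primary human skin fibroblasts, VCAM-1 was detected by ELISA and concentration-response analysed in both directions versus DMSO vehicle.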

Read-out in assay [4]: Plasminogen activator inhibitor-1 (PAI1), SERPINE1 (gene 5054)
The experiment in a line: BSK_hDFCGF_PAI1: BioMAP Diversity Plus: hDFCGF Assay for Plasminogen activator inhibitor-1 (PAI1) Biomarker Activity (AID 2283066). Conditions: primary human foreskin fibroblasts; actives raise or lower the signal. Put shortly:
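PAI-1 levels in human dermal foreskin fibroblasts were quantified by ELISA 24 h after dosing, with gain or loss analysed against DMSO. Overt cytotoxicity was checked by sulforhodamine B total-protein staining in parallel cultures.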

Read-out in assay [5]: Intercellular Adhesion Molecule 1 (ICAM1), ICAM1 (gene 3383)
As to the kind of experiment: BSK_KF3CT_ICAM1: BioMAP Diversity Plus: KF3CT Assay for Intercellular Adhesion Molecule 1 (ICAM1) Biomarker Activity (AID 2283067). The settings on record: primary human keratinocytes with fibroblasts; actives raise or lower the signal. The method, boiled down:
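Bidirectional curve fitting against a DMSO baseline was applied to ICAM-1 ELISA signal from primary human skin co-cultures harvested 24 h after treatment, with SRB staining of parallel wells for overt cytotoxicity.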

Read-out in assay [6]: Interferon-gamma inducible Protein 10 (IP10), CXCL10 (gene 3627)
The experiment in a line: BSK_KF3CT_IP10: BioMAP Diversity Plus: KF3CT Assay for Interferon-gamma inducible Protein 10 (IP10) Biomarker Activity (AID 2283068). Conditions: primary human keratinocytes with fibroblasts; actives raise or lower the signal. Put shortly:
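In a primary skin co-culture of keratinocytes and fibroblasts, IP-10 is quantified by ELISA at 24 h after dosing. SRB staining of parallel wells monitors overt toxicity. Curves are fitted both directions against DMSO.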

The nature of assay [7]: BSK_KF3CT_SRB: Viability Assessment in the BioMAP Diversity Plus: KF3CT Assay (AID 2283069).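 Also: read 24 h after compound addition.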 The settings on record: primary human keratinocytes with fibroblasts. Put shortly:
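SRB read-out at 560 nm (0.1% stain, TCA-fixed cells) gauges overt cytotoxicity in a human skin keratinocyte–fibroblast co-culture 24 h post-dosing. Signal change was fitted bidirectionally relative to DMSO control.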

Read-out in assay [8]: Interleukin-1 alpha (IL1a), IL1A (gene 3552)
The experiment in a line: BSK_KF3CT_IL1a: BioMAP Diversity Plus: KF3CT Assay for Interleukin-1 alpha (IL1a) Biomarker Activity (AID 2283070). Conditions: primary human keratinocytes with fibroblasts; actives raise or lower the signal. Put shortly: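 Primary skin co-culture (keratinocytes, foreskin fibroblasts), 24 h exposure; ELISA for IL-1a; bidirectional curve fit vs DMSO.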

Read-out in assay [9]: Transforming growth factor beta 1 (TGFb1), TGFB1 (gene 7040)
As to the kind of experiment: BSK_KF3CT_TGFb1: BioMAP Diversity Plus: KF3CT Assay for Transforming growth factor beta 1 (TGFb1) Biomarker Activity (AID 2283072). The settings on record: primary human keratinocytes with fibroblasts; actives raise or lower the signal. The method, boiled down:
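ELISA quantifies TGF-b1 at 24 h post-dose in a primary human skin co-culture of keratinocytes and fibroblasts, with gain or loss judged against DMSO. Parallel SRB total-protein staining flags overt cytotoxicity.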

Read-out in assay [10]: Matrix Metallopeptidase 9 (MMP9), MMP9 (gene 4318)
The experiment in a line: BSK_KF3CT_MMP9: BioMAP Diversity Plus: KF3CT Assay for Matrix Metallopeptidase 9 (MMP9) Biomarker Activity (AID 2283074).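 As to AC50: MMP9 protein level quantified by ELISA in the co-culture.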 Conditions: primary human keratinocytes with fibroblasts; actives raise or lower the signal. Put shortly:
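ELISA read-out of MMP-9 at 24 h post-dosing in a co-culture of human skin keratinocytes and foreskin fibroblasts. Gain or loss of signal was fitted in both directions against DMSO.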

Read-out in assay [11]: urokinase plasminogen activator (uPA), PLAU (gene 5328)
The experiment in a line: BSK_KF3CT_uPA: BioMAP Diversity Plus: KF3CT Assay for urokinase plasminogen activator (uPA) Biomarker Activity (AID 2283075). The settings on record: primary human keratinocytes with fibroblasts; actives raise or lower the signal. Put shortly: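 Skin co-culture (keratinocytes + foreskin fibroblasts), human primary; 24 h post-dose; uPA by ELISA; gain/loss fit vs DMSO baseline.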

Read-out in a further assay: CD40, CD40 (gene 958)
The experiment in a line: BSK_LPS_CD40: BioMAP Diversity Plus: LPS Assay for CD40 Biomarker Activity (AID 2283076). The settings on record: primary human HUVEC with PBMC; actives raise or lower the signal. The method, boiled down:
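Using a multiplexed primary human co-culture (umbilical vein endothelium plus PBMC), CD40 was read by ELISA 24 h after dosing, with cytotoxicity tracked by sulforhodamine B staining of parallel cultures and activity fitted bidirectionally versus DMSO.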

Read-out in assay [12]: E-selectin (Homo sapiens) (UniProt P16581)
The experiment in a line: BSK_LPS_Eselectin: BioMAP Diversity Plus: LPS Assay for Eselectin Biomarker Activity (AID 2283077). The settings on record: primary human HUVEC with PBMC; actives raise or lower the signal. Put shortly: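 Dose chemical onto LPS-driven HUVEC/PBMC co-culture; after 24 h, run ELISA for E-selectin; fit up- and down-going responses relative to DMSO control.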

A short description of assay [13]: BSK_LPS_SRB: Viability Assessment in the BioMAP Diversity Plus: LPS Assay (AID 2283079).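 Also: total protein by sulforhodamine B absorbance as a cytotoxicity measure; measured one day after compound addition.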 Conditions: primary human HUVEC with PBMC. Put shortly: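 Cytotoxicity endpoint in human endothelial–PBMC co-culture: 24 h exposure, then SRB (0.1%) staining, 560 nm read.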
Read-out in assay [14]: Interleukin-1 alpha (IL1a), IL1A (gene 3552)
The experiment in a line: BSK_LPS_IL1a: BioMAP Diversity Plus: LPS Assay for Interleukin-1 alpha (IL1a) Biomarker Activity (AID 2283080). Conditions: primary human HUVEC with PBMC; actives raise or lower the signal. Put shortly:
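Primary human HUVEC and PBMC co-culture stimulated with LPS is dosed and harvested at 24 h. Both increases and decreases in ELISA-measured IL-1a are scored relative to DMSO.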

Read-out in assay [15]: Monocyte Chemoattractant Protein-1 (MCP1), CCL2 (gene 6347)
As to the kind of experiment: BSK_LPS_MCP1: BioMAP Diversity Plus: LPS Assay for Monocyte Chemoattractant Protein-1 (MCP1) Biomarker Activity (AID 2283081). The settings on record: primary human HUVEC with PBMC; actives raise or lower the signal. Put shortly: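 Values derive from bidirectional fitting against DMSO of ELISA-measured MCP-1 in a human primary endothelial and mononuclear cell co-culture, 24 h after chemical addition under LPS activation.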

Read-out in assay [16]: TIMP metallopeptidase inhibitor 2 (TIMP2), TIMP2 (gene 7077)
As to the kind of experiment: BSK_KF3CT_TIMP2: BioMAP Diversity Plus: KF3CT Assay for TIMP metallopeptidase inhibitor 2 (TIMP2) Biomarker Activity (AID 2283071). Conditions: primary human keratinocytes with fibroblasts; actives raise or lower the signal. The method, boiled down: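 TIMP-2 measured by ELISA at 24 h in human keratinocyte/fibroblast primary co-cultures exposed to chemicals. Both increases and decreases were fitted against DMSO. Parallel cultures were stained with SRB for total protein as an overt-cytotoxicity check.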

Read-out in assay [17]: C-C motif chemokine 2 (Homo sapiens) (UniProt P13500)
As to the kind of experiment: BSK_KF3CT_MCP1: BioMAP Diversity Plus: KF3CT Assay for Monocyte Chemoattractant Protein 1 (MCP1/CCL2) Biomarker Activity (AID 2283073). Conditions: primary human keratinocytes with fibroblasts; actives raise or lower the signal. Put shortly: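 Biomarker MCP-1 is measured by ELISA in primary human keratinocytes co-cultured with foreskin fibroblasts, 24 h after chemical treatment; DMSO serves as the negative control and activity baseline.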

Read-out in assay [18]: Matrix Metallopeptidase 1 (MMP1), MMP1 (gene 4312)
The experiment in a line: BSK_hDFCGF_MMP1: BioMAP Diversity Plus: hDFCGF Assay for Matrix Metallopeptidase 1 (MMP1) Biomarker Activity (AID 2283064). The settings on record: primary human foreskin fibroblasts; actives raise or lower the signal. Put shortly: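 ELISA read-out of MMP1 from human foreskin fibroblasts (primary skin cells), 24 h post-dose. Gain or loss of signal was fitted bidirectionally versus DMSO negative control; cytotoxicity was checked by SRB in parallel cultures.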

Read-out in assay [19]: Interleukin-8 (IL8), CXCL8 (gene 3576)
As to the kind of experiment: BSK_LPS_IL8: BioMAP Diversity Plus: LPS Assay for Interleukin-8 (IL8) Biomarker Activity (AID 2283078). The settings on record: primary human HUVEC with PBMC; actives raise or lower the signal. The method, boiled down: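 In this LPS system, chemical-treated human umbilical vein endothelium/PBMC co-cultures were harvested at 24 h for IL-8 ELISA.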

Results on four compounds are retold here after PubChem BioAssay (EPA / NIEHS).

Activity calls are given as the source filed them. The calls were made as follows: active = hit-call score of the fitted dose curve at least 0.9, where 1 is the maximum; inactive = score below 0.9.

As usually defined, the AC50 is the concentration at which the activity in the assay is half-maximal.

E-selectin (Homo sapiens), sequence (P16581 whole entry, looked up): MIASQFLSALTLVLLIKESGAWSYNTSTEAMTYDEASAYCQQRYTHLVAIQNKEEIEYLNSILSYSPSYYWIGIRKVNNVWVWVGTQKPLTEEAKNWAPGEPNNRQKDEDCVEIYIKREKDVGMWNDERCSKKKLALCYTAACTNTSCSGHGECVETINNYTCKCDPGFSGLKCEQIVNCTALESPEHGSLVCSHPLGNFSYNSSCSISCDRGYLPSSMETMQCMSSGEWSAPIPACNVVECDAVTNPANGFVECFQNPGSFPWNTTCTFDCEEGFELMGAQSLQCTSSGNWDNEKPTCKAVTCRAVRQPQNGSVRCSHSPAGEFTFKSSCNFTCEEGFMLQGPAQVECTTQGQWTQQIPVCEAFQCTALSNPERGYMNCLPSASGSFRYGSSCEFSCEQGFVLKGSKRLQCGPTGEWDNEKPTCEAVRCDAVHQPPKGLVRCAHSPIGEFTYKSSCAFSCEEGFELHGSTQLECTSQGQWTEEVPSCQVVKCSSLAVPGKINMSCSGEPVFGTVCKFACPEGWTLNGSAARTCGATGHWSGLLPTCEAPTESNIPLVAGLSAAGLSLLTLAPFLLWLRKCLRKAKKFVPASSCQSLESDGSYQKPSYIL

With `CC(C)c1cccc(C(C)C)c1`, the result in assay [1], in assay [2], in assay [3], in assay [4], in assay [5] and in assay [6] was inactive. The outcome is “inactive” in assay [7]; “inactive” in assay [8]; “inactive” in assay [9]; “inactive” in assay [10]; “inactive” in assay [11]; “inactive” in the assay with CD40, CD40 (gene 958). Also, the result in assay [12], in assay [13], in [14] and in assay [15] was inactive.

For the compound `CC(=O)OC1CC(C)OC(C)O1` (configuration not stated), the result in assay [1], in [2], in assay [3], in assay [5], in assay [6] and in [8] was inactive. Moreover, the outcome in assay [16] is “inactive”; in assay [9] it was “inactive”; in assay [17], “inactive”; in [10], “inactive”; in assay [11] it was “inactive”; with CD40, CD40 (gene 958), “inactive”. In addition, the outcome in assay [12], in [13], in [14] and in assay [15] was inactive. Besides, the AC50 in [4] is 523 nM (active).

For `CCCCc1nc2cccnc2n1Cc1ccc(-c2ccccc2-c2nnn[nH]2)cc1`, the result in [1], in assay [18], in assay [3], in [4], in assay [5] and in [8] was inactive. The outcome was “inactive” in [16]; “inactive” in assay [9]; “inactive” in [17]; “inactive” in assay [11]; “inactive” with CD40, CD40 (gene 958); “inactive” in assay [12]. Besides, the result in [14] and in [15] was inactive. The AC50 in assay [6] was 29700 nM (active); in [10], 26.8 nM (active).

For the compound `CCOCCOCCO`, the outcome in [1], in assay [18], in assay [3], in [4], in assay [5] and in assay [6] was inactive. Besides, the result in [8], in assay [16], in [9], in assay [17], in [10] and in assay [11] was inactive. Further, the outcome is “inactive” with CD40, CD40 (gene 958); “inactive” in assay [12]; “inactive” in assay [19]; “inactive” in [13]; “inactive” in [14]; “inactive” in assay [15].
